Reference: PubChem BioAssay
Records with an inconclusive call do not appear. For some assays here: Potency and affinity values are given separately. Calls of active or inactive are those of the source.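 Rule for the calls, unless noted: active = compounds killing one labelled cell type while sparing the other, by normalised counts and ratio limits, not self-fluorescent; inactive = the rest.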

How the values were obtained:
[1] = polyglutamine-triggered caspase-3 activation inhibitors, cell-based (AID 1583); settings: polyglutamine-induced caspase-3 activation, cell assay; stronger effect = higher value;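 tested at 10 µM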
[2] = suppressors of polyQ aggregation in yeast, 75Q-TubU reporter (AID 1593); settings: Yeast 75Q polyglutamine aggregation reporter
[3] = rescue of polyQ-huntingtin neuronal dysfunction in worms, whole organism, C. elegans mechanosensory neurons, N-terminal huntingtin (AID 1599); settings: touch response, stronger effect = higher value
[4] = inhibitors of mitochondrial cytochrome c release, biochemical, purified mitochondria (AID 1603); settings: stronger effect = lower value;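 note: mouse liver mitochondria challenged with calcium chloride; signal normalized to the plate average as 100%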
[5] = inhibitors of polyQ protein aggregation (AID 1604); settings: polyglutamine-induced protein aggregation inhibition assay; stronger effect = higher value; tested at 2.5 µM
[6] = enhancers of glutamate uptake in motor neurons, MN-1 cell line (AID 1612); settings: MN-1 motor neuron cells, stronger effect = higher value;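 note: tested at 1 µM final; 0% = mean of DMSO vehicle wells on each plate; positive means more glutamate uptake than control and negative means less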
[7] = reducers of polyQ inclusions in PC12 cells, cell-based, NGF-treated PC12, GFPQ80 (AID 1614); settings: PC12 NGF-treated GFP-polyQ80 inclusion reduction;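 note: lower means fewer inclusions and 0 means no inclusions at all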
[8] = suppressors of polyglutamine aggregation in yeast, 75Q-TubH (AID 1616); settings: S. cerevisiae 75Q-TubH polyglutamine aggregation suppression; stronger effect = higher value
[9] = differential killing of epithelial or mesenchymal cells, primary screen, imaging, PC-3E GFP, TEM4-18 mCherry, co-culture (AID 1345086); settings: imaging cell counts, at 1 µM; for red/green cell ratio (normalised): actives lie on both sides, counts scaled to control wells, 1 = unselective;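 for all read-outs here: cells exposed to compound for 72 h before imaging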;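 for red/green cell ratio (normalised): normalised mesenchymal count divided by normalised epithelial count so high means epithelial killing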
[10] = liver-stage malaria parasite growth inhibition, primary screen, cell-based, HepG2, luciferase luminescence, HepG2 viability (AID 624349; in the data active = parasite load remaining mostly below about 12%, no sharp cut-off; inactive = mostly above about 10%;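 note: 100% = mean of DMSO negative control wells on the same plate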); settings: P. berghei liver stage in HepG2, luciferase luminescence, concentration not given here; parasite load remaining: stronger effect = lower value; viability: measured here: HepG2 viability without parasites
[11] = target: Mitogen-activated protein kinase 7 (Homo sapiens) (UniProt Q13164); assay: ERK5 transactivation activators in reporter cells, primary screen, cell-based, HTS (AID 1508626;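 active = luciferase signal above three times the same-plate solvent-only control wells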;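 note: luciferase driven by Gal4-ERK5 fusion binding five Gal4 sites before minimal TATA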); settings: HeLa Gal4-ERK5 transactivation, 18 h, at 5 µM, stronger effect = higher value
Sequence of Mitogen-activated protein kinase 7 (Homo sapiens) (Q13164 whole entry, looked up, the tested form may be a part): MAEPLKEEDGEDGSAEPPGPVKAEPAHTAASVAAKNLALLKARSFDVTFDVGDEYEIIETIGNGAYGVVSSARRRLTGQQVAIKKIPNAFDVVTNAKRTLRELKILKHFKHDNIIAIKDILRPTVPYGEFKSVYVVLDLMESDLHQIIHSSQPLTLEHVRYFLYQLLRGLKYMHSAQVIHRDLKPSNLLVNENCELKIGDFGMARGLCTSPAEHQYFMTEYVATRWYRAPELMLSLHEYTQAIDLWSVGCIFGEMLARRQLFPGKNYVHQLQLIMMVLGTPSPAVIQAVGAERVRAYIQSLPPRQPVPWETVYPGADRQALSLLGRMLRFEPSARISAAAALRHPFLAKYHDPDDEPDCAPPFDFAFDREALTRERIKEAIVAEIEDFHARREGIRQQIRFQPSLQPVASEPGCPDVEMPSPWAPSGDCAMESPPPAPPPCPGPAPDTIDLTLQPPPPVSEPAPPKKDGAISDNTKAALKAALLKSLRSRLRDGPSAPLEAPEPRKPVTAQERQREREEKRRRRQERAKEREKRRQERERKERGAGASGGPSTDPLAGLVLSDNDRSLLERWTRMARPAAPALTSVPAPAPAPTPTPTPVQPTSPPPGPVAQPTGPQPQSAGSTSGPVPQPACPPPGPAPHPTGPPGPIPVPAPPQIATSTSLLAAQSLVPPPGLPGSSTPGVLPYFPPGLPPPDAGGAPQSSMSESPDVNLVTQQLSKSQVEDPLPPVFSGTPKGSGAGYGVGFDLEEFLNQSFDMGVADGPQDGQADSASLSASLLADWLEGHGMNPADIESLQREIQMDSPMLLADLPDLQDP

[12] = viability rescue of complex I mutant cybrids, primary screen, cell-based, galactose medium, ATP luminescence (AID 1645843;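 active = z-score of at least 1.8 in each of two replicates, scored against plate mean and spread of sample wells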;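 note: positive z means more ATP and so rescue of galactose-driven cybrid death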); settings: complex I mutant cybrid cells, 72 h, stronger effect = higher value
[13] = protection against mutant huntingtin cytotoxicity, PC12 cells, LDH release (AID 1610); settings: PC12 mutant huntingtin toxicity, final LDH at 4 uM, stronger effect = lower value
[14] = measured here: epithelial PC-3E GFP cell survival
[15] = measured here: mesenchymal TEM4-18 mCherry cell survival

Compound	inhibition [1]	score [2]	rescue above control [3]	cytochrome c release ratio [4]	inhibition of aggregation [5]	glutamate uptake change [6]	inclusion score [7]	aggregation suppression score [8]	red/green cell ratio (normalised) [9]	normalised cell number [9, 14]	normalised cell number [9, 15]	parasite load remaining [10]	viability [10]	luciferase signal [11]	z-score [12]	normalised LDH release [13]
Nc1ccn(C2O[C@H](CO)[C@@H](O)[C@H]2O)c(=O)n1 (some centres not stated)	22%	1.09	-6.6	1.18	63.9%	6.93%	2	1.06	1.13 (inactive)	1.06	1.19					
CC1CCC2(OC1)OC1CC3C4CC[C@H]5C[C@@H](O)CC[C@]5(C)C4CC(=O)[C@]3(C)C1C2C (some centres not stated)	11.6%	1.42	-2.31	1.08	27.8%	2.67%	2	1.27	1.26 (inactive)	1.02	1.27	106% (inactive)	69.7%			
CC(C)CC(NC(=O)CCN)C(=O)O (configuration not stated)	1.74%	1.04	6.33	1.04	57.6%	14.1%	2	1.32	1.07 (inactive)	1.22	1.31					
CCCCC(=O)O[C@]1(C(=O)CO)[C@@H](C)CC2C3CCC4=CC(=O)C=C[C@]4(C)[C@@]3(F)C(O)C[C@@]21C (some centres not stated)									1.42 (inactive)	0.8	1.14	94.9% (inactive)	71%			
CCCC(=O)Nc1ncnc2c1ncn2C1O[C@@H]2COP(=O)(O)O[C@H]2[C@H]1OC(=O)CCC (some centres not stated)	-71.1%	1.26	1.51	0.87	77.8%	4.01%	2	1.79	0.94 (inactive)	0.93	0.88	129% (inactive)	95%			
CC(C)Oc1ccc2c(=O)cc(-c3ccccc3)oc2c1	19.6%	0.68	6.51	0.9	12.7%	-13.2%	2	0.599	0.86 (inactive)	1.15	0.99					
C[C@@H]1O[C@@H](OC[C@H]2OC(Oc3c(-c4ccc(OCCO)c(OCCO)c4)oc4cc(OCCO)cc(O)c4c3=O)[C@H](O)[C@@H](O)[C@@H]2O)[C@H](O)[C@H](O)[C@H]1O (some centres not stated)									0.94 (inactive)	1.03	0.96	141% (inactive)	89.1%			
O=c1ccn([C@@H]2O[C@H](COP(=O)(O)OP(=O)(O)OP(=O)(O)O)[C@@H](O)[C@H]2O)c(=O)[nH]1	-7.02%	1.5	2.48	0.87	60.6%	11.8%	2	1.14	1.18 (inactive)	0.94	1.1			36 AU (inactive)		
COC(=O)C(N)CS (configuration not stated)	-5.77%	1.37	-5.25	1.33	74.2%	10.6%	2	1.19	0.97 (inactive)	1.14	1.11	102% (inactive)	69.9%			
CC(=O)N1CCCC1C(=O)O (configuration not stated)									0.79 (inactive)	1.3	1.03	194% (inactive)	68.3%			
COC1=CC(C)[C@@H]2C[C@H]3OC(=O)C[C@H]4C(C)=C(OC)C(=O)C([C@@]34C)[C@@]2(C)C1=O (some centres not stated)	22.5%	1.3	-7.37	0.85	-1.96%	12.8%	2	1.57	0.78 (inactive)	1.31	1.03					
CC1(C)C2CC[C@]3(C)C(C(=O)C=C4[C@@H]5C[C@@](C)(C(=O)O)CC[C@]5(C)CC[C@]43C)[C@@]2(C)CC[C@@H]1O (some centres not stated)	22.2%	2.09	12	0.78	25.7%	-84.4%		1.4	0.98 (inactive)	0.92	0.89	94.2% (inactive)	71%			
CN[C@@H]1[C@@H](O)[C@@H](O[C@@H]2[C@@H](O)[C@H](O[C@H]3O[C@H]([C@@H](C)NC)CC[C@H]3N)[C@@H](N)C[C@H]2N)OC[C@]1(C)O									0.92 (inactive)	1.22	1.13				0 (inactive)	
COc1ccc([C@@H]2CC(=O)c3c(O)cc(O[C@@H]4O[C@H](CO[C@H]5O[C@@H](C)[C@H](O)[C@@H](O)[C@H]5O)[C@@H](O)[C@H](O)[C@H]4O)cc3O2)cc1O	12.3%	1.13	-5.33	0.96	83.3%	7.48%	2	1.41	0.82 (inactive)	0.99	0.81					
CC(=O)Oc1ccc2c(c1)CCC1C2CC[C@]2(C)C(=O)CCC12 (some centres not stated)									0.81 (inactive)	1.27	1.03	88.9% (inactive)	66.4%			
CC(=O)OCC(=O)[C@@]1(O)[C@H](C)CC2C3CCC4=CC(=O)C=C[C@]4(C)[C@@]3(F)[C@@H](O)C[C@@]21C (some centres not stated)	52.6%	0.99	1.81	1.17	69.4%	20.3%	2	1.32	1.26 (inactive)	1.37	1.74	140% (inactive)	73.1%			0.545
C1CCN2C[C@H]3C[C@H](CN4CCCC[C@@H]34)[C@H]2C1	-43.7%	1.18	-2.03	1.05	26.9%	8.14%	2	1.49	1.01 (inactive)	1.18	1.19					
